# PGC1a acetyl inh: inhibitors of PGC1a acetylation signal, primary screen, cell-based, U2OS, AlphaScreen, inhibitor mode | AlphaScreen anti-acetyl-lysine; with virally co-expressed GCN5 acetyltransferase | inhibition, % at 15.6 µM | 350,000 compounds, 0.17% hits;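 active = every replicate shows inhibition of at least 40%; inconclusive = mean inhibition at least 40% but some replicate below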;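 note: 0% = neutral control wells and 100% = positive control wells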
# rRNA inh HTS: reduced GFP signal of wild-type E. coli, primary screen, bacterial rRNA inhibitor project, GFP/RFP fluorescence, OD600, single point; E. coli WT GFP vs humanized-ribosome RFP mutants, 24 h; stronger effect = lower value; DMSO median 0, no signal -100; GFP signal change (wild-type ribosome), % (no concentration beside the values); 350,000 compounds, 1.6% hits;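 active = significant combined selectivity score with lowered wild-type GFP, culture density cut under 30%, mutant RFP and density less affected; inactive = any of these conditions unmet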
# PAX8 reporter: inhibitors of PAX8-driven TPO luciferase reporter, primary screen, RMG-I cells, single concentration; inhibition, % at 12.6 µM; 360,000 compounds, 1.2% hits; SteadyGlo, 24 h; AID 652154, 2013;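 active = mean replicate inhibition at least 60% with every replicate also reaching 60%; inconclusive = only one of the two criteria is met; inactive = mean below 60% and not all replicates reaching 60%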;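 note: luciferase light reporting Pax8 driven TPO promoter activity; plate controls were median of neutral control wells for no effect and mitoxantrone controls for full effect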
# LGR2 antag: inhibitors of bursicon-induced LGR2 CRE-luciferase signal, primary screen, cell-based, HEK293, CRE-luciferase reporter, bursicon stimulation; Drosophila bursicon receptor LGR2 (rickets); bursicon-stimulated, 4 h; inhibition, % at 9.99 µM; 380,000 compounds, 0.35% hits;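 active = drop in luminescence signal, shown as inhibition above about 50% in the replicate tests, limit read from the data, passing the limit was not always enough; inconclusive = probably only some replicates passing the limit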;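 note: agonist challenge used bursicon conditioned medium at about half maximal strength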
# EWS-Fli inh: EWS/Fli-driven NR0B1 reporter inhibitors, primary screen, A673 cells, NR0B1 luciferase, luminescence, MLPCN library; viability-normalised; inhibition, % at 12.6 µM; 350,000 compounds, 0.67% hits;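 active = mean inhibition of at least 50% after viability correction, with every replicate also passing that limit; inconclusive = mean reaches 50% but only one of two replicates passes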;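 note: firefly luciferase signal divided by Alamar Blue viability fluorescence both relative to DMSO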
# SIRT5 inh: SIRT5 desuccinylase inhibitors, primary screen, biochemical, fluorescence imaging, single point, set 5. NAD-dependent protein deacylase sirtuin-5, mitochondrial (Homo sapiens), Q9NXA8. Purified SirT5, succinyl-peptide AMC, trypsin-coupled fluorescence. inhibition, % at 15 µM. 330,000 compounds, 1.1% hits. AID 652115, 2013; in the data active = inhibition above about 15%; inconclusive = no clear call, values can overlap the other calls
# Target sequence (Q9NXA8 whole entry, looked up): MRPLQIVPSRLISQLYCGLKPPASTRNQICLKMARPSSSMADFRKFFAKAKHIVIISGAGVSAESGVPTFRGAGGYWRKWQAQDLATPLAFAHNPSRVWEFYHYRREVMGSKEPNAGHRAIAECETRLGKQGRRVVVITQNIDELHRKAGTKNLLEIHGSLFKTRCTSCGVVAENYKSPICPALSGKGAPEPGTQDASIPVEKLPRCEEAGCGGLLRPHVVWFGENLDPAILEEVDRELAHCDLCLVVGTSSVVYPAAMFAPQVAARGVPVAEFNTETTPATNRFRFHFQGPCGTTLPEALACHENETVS
# The depositor's hits bear a star; ? = inconclusive; . = no result shown. A selection: hits, their analogues and other compounds. The true share with any hit is near 3.4%.
SMILES,PGC1a acetyl inh,rRNA inh HTS,PAX8 reporter,LGR2 antag,EWS-Fli inh,SIRT5 inh
O=C1O[C@@H](Cc2ccccc2)[C@H]2[C@@H]3C=CCCC=C3CN2C12CCCC2,-3,.,14,.,-7,2
CCn1c(SCc2nc(-c3ccc(OC)c(OC)c3)no2)nnc1-c1cccs1,-15,-32*,.,-9,-2,0
CCOc1ccc(N2C(=O)Cc3ccccc3C2=O)cc1,43*,0,0,-11,-6,1
COc1cc2c(cc1OC)CN(CCC(C)c1ccc(Cl)cc1)CC2 (stereo not given),10,-33*,-15,6,14,-3
COc1ccc(CN(C)C[C@H]2OCCCC[C@@H](C)Oc3ccc(NC(=O)Nc4ccc(C(F)(F)F)cc4)cc3C(=O)N([C@H](C)CO)C[C@H]2C)cc1,21,-3,41,.,56*,12
COc1ccc(CCCNC(=O)C2CCC(=O)N(Cc3ccc(Cl)cc3)C2)cc1 (stereo not given),-1,-20,16,-2,1,32*
O=C(Nc1ccccc1)N1C[C@@H]2[C@H](c3ccccc31)[C@@H](CO)N2C(=O)Cc1ccccn1,1,-37*,-31,-7,-32,0
CCOC(=O)CCCCCC(=O)Nc1ccc2c(c1)C(=O)N([C@@H](C)CO)C[C@H](C)[C@H](CN(C)S(=O)(=O)c1ccc(F)cc1)O2,.,-3,.,.,.,.
CC(=Nc1ccccc1)C1=C(O)C(Cc2ccc(O)cc2)NC1=O (stereo not given),.,8,67*,-17,33,3
C[C@@H]1CN([C@H](C)CO)C(=O)Cc2cc(NC(=O)CCC(F)(F)F)ccc2O[C@H]1CN(C)Cc1ccc(C(=O)Nc2ccccc2N)cc1,5,-2,17,8,0,.
CCCC(C)C(=O)Nc1nc(C)c(-c2csc(Nc3ccccc3OC)n2)s1 (stereo not given),-4,2,13,-19,-8,-3
COC(=O)[C@]12C[C@H](CC(=O)N3CCN(C(=O)c4ccco4)CC3)C(=O)N(Cc3ccc4c(c3)OCO4)C1=C[C@H](C(C)(C)C)O[C@@H]2C,.,-17,58,22,7,.
O=C(/C=C/c1ccc([N+](=O)[O-])cc1)NCCOc1ccc(F)cc1,.,7,9,29,1,-1
Cc1c(NC(=S)Nc2cccc(Cl)c2)c(=O)n(-c2ccccc2)n1C,0,7,-18,-8,5,-9
COc1ccc(S(=O)(=O)N(C)C[C@H]2Oc3cc(C#CC4CCCC4)ccc3S(=O)(=O)N([C@@H](C)CO)C[C@H]2C)cc1,-18,0,-2,5,17,4
COc1ccc(NC(=O)N(C)C[C@@H]2Oc3cc(C#CCC(C)C)ccc3S(=O)(=O)N([C@H](C)CO)C[C@@H]2C)cc1,-16,1,59,11,-8,31*
CCOC(=O)c1sc(NC(=S)NC(=O)c2ccc(OC)cc2)nc1C,5,-5,-27,8,-43,-1
O=C(C[C@@H]1CC[C@@H]2[C@H](COC[C@@H](O)CN2S(=O)(=O)c2cccc(Cl)c2)O1)Nc1ccc(-c2ccccc2)cc1,-1,0,83*,-5,-1,9
N/C(Cc1cccc2ccccc12)=N\OC(=O)c1ccc(Br)o1,.,20,2,4,1,-1
C[C@H]1CN([C@@H](C)CO)C(=O)c2cc(NC(=O)Nc3ccc4c(c3)OCO4)ccc2O[C@@H]1CN(C)Cc1ccc(-c2ccccc2)cc1,-2,-1,23,3,-2,12
CCC(=O)N1CCC2(CC1)CN(CC1CCOCC1)[C@H](CO)c1c2c2ccc(OC)cc2n1C,0,11,-15,10,3,2
O=C(/C=C1\NC2(CCCC2)Cc2ccccc21)C(=O)N/N=C/c1ccc(O)c(O)c1,.,-21*,53,-4,.,.
COc1ccc(NC(=O)N(C)C[C@H]2Oc3ccc(NS(=O)(=O)c4ccc(Cl)cc4)cc3CC(=O)N([C@H](C)CO)C[C@@H]2C)cc1,-4,2,-2,1,-2,1
C[C@@H]1CN([C@@H](C)CO)C(=O)c2cc(NS(C)(=O)=O)ccc2O[C@H]1CN(C)S(=O)(=O)c1ccccc1,-2,2,.,-4,-6,.
CCCNC(=O)C1(C)CCN(C(=O)c2ccccc2F)C1 (stereo not given),6,5,1,3,-3,.
SMILES,PGC1a acetyl inh,rRNA inh HTS,PAX8 reporter,LGR2 antag,EWS-Fli inh,SIRT5 inh
CS(=O)(=O)N1C[C@@H]2C(c3ccccc3)[C@H](C1)N2Cc1ccc(F)cc1 (stereo not given in full),.,-8,.,.,.,.
CC(C)NC(=O)N(C)C[C@H]1Oc2ncc(C#CCc3ccccc3)cc2C(=O)N([C@@H](C)CO)C[C@@H]1C,2,-2,.,-2,16,16*
COC(=O)C[C@@H]1CC[C@@H]2[C@H](COC[C@@H](O)CN2C(=O)Nc2ccccc2OC)O1,0,0,-2,24,-22,1
CCCN1[C@H](C(=O)N2CCCCC2)[C@@H](CO)[C@@H]2Cn3c(cccc3=O)[C@@H]21,0,0,-6,-3,-8,2
O=C(NC1CCCCC1)C(c1cccs1)N(C(=O)Cc1c[nH]c2ccccc12)c1ccc(F)cc1 (stereo not given),-5,.,97*,.,.,.
COc1ccc(OCCn2c(N)nc3ccccc32)cc1,.,-23,-8,4,3,10
O=C(NCc1cccnc1)/C(=C\c1ccc(-c2ccc(Cl)c(Cl)c2)o1)S(=O)(=O)c1ccccc1,59*,-21,91*,103*,40,0
COCCOC(=O)c1[nH]c2c(c1C)C(=O)CC(c1cccs1)C2 (stereo not given),2,-6,33,-2,61*,-1
O=C(Nc1cccc(Cl)c1)c1ccc2c(c1)SC1=NS(=O)(=O)CCN12,.,4,75*,11,21,1
C[C@@H]1CN([C@@H](C)CO)C(=O)Cc2cc(NC(=O)Cn3cnnn3)ccc2O[C@@H]1CN(C)S(=O)(=O)c1ccccc1,.,1,.,10,.,.
Cc1ccc(S(=O)(=O)Nc2cccc3c2O[C@@H](CN(C)C(=O)Nc2ccc4c(c2)OCO4)[C@@H](C)CN([C@H](C)CO)C3=O)cc1,-4,-7,.,-6,-7,7
COc1cccc(Cn2c(NCc3ccccn3)nc3c2c(=O)n(C)c(=O)n3C)c1,.,.,.,5,.,.
CC1(C(=O)NCc2ccccc2)Cc2c(-c3ccccc3)ccnc2O1 (stereo not given),.,-5,25,-6,59*,3
C[C@H]1CN([C@@H](C)CO)C(=O)c2cccc(NC(=O)Nc3cccc4ccccc34)c2O[C@H]1CN(C)CC1CC1,-3,1,90*,12,-3,0
C/C(=N\NC(=O)COc1ccc(C)cc1Br)c1cc([N+](=O)[O-])cs1,-14,-23*,1,-7,-5,.

# Screening data as filed in PubChem BioAssay.
